# TSHR antagonist: human thyrotropin receptor antagonism; activity change, negative = inhibition, % at 11.5 µM; 330,000 compounds, 0.2% hits; P16473; TSHR-expressing cells, TSH-stimulated cAMP HTRF, 2 h; active compounds read low;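 active = activity change below a set negative limit, meaning inhibition stronger than a set level, cut at about -70% in these data; inconclusive = activity change between two set negative limits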; also: % is scaled to controls: 0 for no effect and ±100 for the full control effect
# Target sequence (P16473 whole entry, looked up): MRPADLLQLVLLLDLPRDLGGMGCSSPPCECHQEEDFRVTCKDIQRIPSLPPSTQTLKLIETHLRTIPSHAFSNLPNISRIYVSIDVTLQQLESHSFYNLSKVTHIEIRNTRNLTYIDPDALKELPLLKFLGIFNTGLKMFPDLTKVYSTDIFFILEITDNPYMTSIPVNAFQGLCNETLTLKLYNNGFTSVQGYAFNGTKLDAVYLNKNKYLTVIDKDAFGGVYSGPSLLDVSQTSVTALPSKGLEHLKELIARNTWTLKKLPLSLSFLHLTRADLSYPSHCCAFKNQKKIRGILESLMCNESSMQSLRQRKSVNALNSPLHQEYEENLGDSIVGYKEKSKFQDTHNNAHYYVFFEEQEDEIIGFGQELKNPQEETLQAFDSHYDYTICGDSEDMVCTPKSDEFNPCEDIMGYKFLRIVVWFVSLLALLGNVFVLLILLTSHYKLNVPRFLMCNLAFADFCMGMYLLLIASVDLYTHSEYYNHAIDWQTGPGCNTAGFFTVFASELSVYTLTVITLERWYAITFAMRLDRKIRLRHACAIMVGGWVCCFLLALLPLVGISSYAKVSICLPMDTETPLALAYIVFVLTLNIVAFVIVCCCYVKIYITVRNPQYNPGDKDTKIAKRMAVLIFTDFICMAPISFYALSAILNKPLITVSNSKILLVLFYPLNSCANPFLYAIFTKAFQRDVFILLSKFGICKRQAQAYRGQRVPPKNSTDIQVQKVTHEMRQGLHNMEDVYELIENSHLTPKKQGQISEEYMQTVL
#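 Competitive HTRF cAMP read-out (cryptate anti-cAMP antibody, cAMP-d2; 30 min, room temperature) in freshly harvested TSHR cells. Compounds added before TSH at EC80 (4nM final), followed by 2 hours' incubation at 37 deg C.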
# gsp antagonist: antagonists of gsp mutant (McCune-Albright syndrome). gsp-mutant cells, cAMP HTRF, 30 min. Potency, µM (titrated, usually from 76.9 µM), without a hit: at the top dose activity change, negative = inhibition, actives largely listed as inhibitors. 340,000 compounds, 0.4% hits; calls by dose curve; cell line not stated here;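 also: intracellular cAMP measured with PDE inhibitor Ro 20-1724 present during compound exposure; potency is read from the fitted curve at half-maximal effect; % is scaled to controls: 0 for no effect and ±100 for the full control effect; nearly all actives have a fitted effect of over 65% in size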
#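 Cells in G418 medium, seeded 16-24 h, 37C; buffer exchange to DPBS + 1 mM CaCl2, 0.5 mM MgCl2, 0.05% BSA; cpds in DMSO + […] (300 uM stock), 30 min 37C; HTRF cAMP detection.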
# gsp agonist: agonists of gsp mutant (McCune-Albright syndrome). gsp mutant cells, cAMP HTRF, 30 min. Potency, µM (highest dose often 76.9 µM), for the others: top-dose activation (cAMP increase), most hits filed as activators. 340,000 compounds, 0.13% hits. AID 624287; active = well fitted activation curve with a large enough effect; inconclusive = small, poorly fitted or top-dose-only effect, or another doubt; inactive = no such curve, though single readings can be large or run the other way; cell line not stated here;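 also: phosphodiesterase inhibitor Ro 20-1724 added with compounds to block cAMP breakdown; potency is read from the fitted curve at half-maximal effect; nearly all actives have a fitted effect of over 60% in size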
#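 Cells stably selected in G418 were plated at 2000/well, grown 16-24 hr, then given compounds in DMSO with the PDE inhibitor […] (300 uM solution added) for 30 min at 37C; cAMP was read by HTRF.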
# uPA surface inh: cell surface uPA generation inhibition | cell surface uPA generation assay, qHTS | Potency, µM (doses to about 38.3 µM), for inactives: at the top dose activity change, negative = inhibition, hits mostly inhibitors | 330,000 compounds, 0.31% hits | AID 540303; active = well fitted inhibition curve with a large enough effect; inconclusive = small, poorly fitted or top-dose-only effect; inactive = no such curve, though single readings can be large or run the other way; tested in mouse RAW 264.7 cells; also: potency is read from the fitted curve at half-maximal effect; % is scaled to controls: 0 for no effect and ±100 for the full control effect; nearly all actives have a fitted effect of over 55% in size
# CCT modulator: cytosolic chaperonin activity modulation | purified chaperonin ATPase assay, HTRF ADP detection, 30 min | activity change, % (test concentration not listed), hits read low | 360,000 compounds, 0.3% hits | AID 651819; in the data active = activity change below about -30%; also: % is scaled to controls: 0 for no effect and ±100 for the full control effect
#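 TRiC (40 or 20 nM final, by batch activity) in 30 mM Tris pH 7.4, 100 mM KCl, 5 mM MgCl2, 1 mM DTT was treated with compound at 76 uM single dose, then 10 uM ATP, 30 min at 37 °C. ADP was read by HTRF Transcreener.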
# MmCpn inh: M. maripaludis TRiC chaperonin inhibition | purified Mm-Cpn ATPase, ADP Transcreener TR-FRET | Potency, µM (top dose mostly 76.9 µM), for the others: at the highest dose activity, negative = inhibition, actives largely listed as inhibitors | 330,000 compounds, 0.031% hits | AID 504842; active = well fitted inhibition curve with a large enough effect; inconclusive = small, poorly fitted or top-dose-only effect; also: potency is read from the fitted curve at half-maximal effect; % is scaled to controls: 0 for no effect and ±100 for the full control effect; nearly all actives have a fitted effect of over 80% in size
#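 Eu-cryptate anti-ADP/ADP-d2 competition gives a ratio inversely related to ADP. Enzyme at 25 nM was pre-exposed to compound for 10 min, then given 10 uM ATP for 30 min, 37°C throughout.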
# An asterisk follows results filed as active; ? = inconclusive; . = no result shown; [ ] = dose if it differs, or a comment. In the library only some 1.2% were active in any assay of this set; here they are far more common.
SMILES,TSHR antagonist,gsp antagonist,gsp agonist,uPA surface inh,CCT modulator,MmCpn inh
Cc1cnc(NC(=O)c2ccc(OCC3CCCO3)cc2)s1 (centres undefined),-4,5%,11%[15.4 µM],-14%,0,0%
CSCCOC(=O)c1[nH]c2c(c1C)C(=O)CC(c1ccco1)C2 (centres undefined),-1,11%,2%,?,-1,-2%
Cc1ccc(N2C(=O)CC(N(CCc3ccccc3)C(=S)Nc3ccc(N(C)C)cc3)C2=O)cc1 (centres undefined),5,5%,14%,5%,2,-2%
CCCCCC(=O)N1CCN(CCN=CC2=C(O)CC(c3cccs3)CC2=O)CC1 (centres undefined),0,1%,?,-3%,-2,-1%
Clc1cccc(-c2nnc3n2CCCCC3)c1,1,7%,-1%[15.4 µM],0%,-5,2%
CCS(=O)(=O)c1ccc(-c2cccc(NC(=O)COc3ccc(Cl)cc3)c2)nn1,6,7%,-24%,3%,0,-1%
CC1CCCCC1NC(=O)COC(=O)c1ccc([N+](=O)[O-])o1 (centres undefined),0,2%,10%[15.4 µM],0%,1,0%
O=C(CN1CCN(Cc2ccccc2)CC1)N/N=C/c1cccnc1,-11,8%,1%,12%,-36*,0%
COCCNC(=O)CN1C(=O)NC2(CCCc3cc(OC)ccc32)C1=O (centres undefined),1,14%,9%,0%,-36*,-2%
COc1ccc(-c2csc(NC(=O)C3=NN(c4ccccc4)C(=O)CC3)n2)cc1,-78*,?,-22%,-12%,-1,-4%
O=C(COC(=O)c1ccc(NS(=O)(=O)c2cccs2)cc1)Nc1nc2c(F)c(F)c(F)cc2s1,-19,-16%,13%[15.4 µM],5%,-2,-13%
COc1ccc(N(CC(=O)NCc2ccc(F)cc2)S(=O)(=O)c2c(C)noc2C)cc1,-7,-10%,14%,3%,2,-5%
C=CCNC(=O)C1CC(=O)N(c2ccc(Br)cc2)C1 (centres undefined),1,-1%,10%,2%,-9,1%
O=C(COC(=O)c1cccc([N+](=O)[O-])c1)Nc1ccc(Cl)cn1,-8,-1%,-17%[15.4 µM],-2%,-42*,2%
Clc1ccc(CSc2nc3ccncc3[nH]2)cc1,4,2%,19%,0.45µM*,0,-4%
COc1ccc(N(C(=O)C(C)C)S(=O)(=O)c2ccc3ccccc3c2)cc1,19,?,-17%,1.8µM*,2,-1%
O=C(NCc1ccccc1)C(=O)Nc1nc(C23CC4CC(CC(C4)C2)C3)cs1,8,-8%,-2%[15.4 µM],3%,-5,1%
COc1ccc(S(=O)(=O)NCCc2c[nH]c3ccc(Cl)cc23)cc1,-5,-6%,-4%[15.4 µM],0%,0,0%
CCOc1ccc(N2C(=O)S/C(=C\c3ccc(O)c(OCC)c3)C2=O)cc1,-14,-28%,?,-8%,-1,-3%
Cc1ccc(N2CC(C(=O)Nc3nnc(SCCN4CCOCC4)s3)CC2=O)cc1C (centres undefined),1,-3%,13%,7%,0,2%
CCC(C)N1C(=O)/C(=C/c2c(NCCCOC(C)C)nc3c(C)cccn3c2=O)SC1=S (centres undefined),4,-5%,-2%,-5%,-4,1%
CC(=O)N(c1ccccc1)c1nnc(-c2cnc(C)cn2)s1,9,9%,-3%[15.4 µM],-6%,0,-5%
COc1ccc(-c2cc(C)nc(SCC(=O)c3cccc([N+](=O)[O-])c3)n2)cc1,-14,-10%,-25%,.,-46*,-8%
COc1ccc(-c2noc(CCC(=O)N3CCN(c4cccc(OC)c4)CC3)n2)cc1,-15,45µM*,.,6%,-1,0%
Cc1cc(CNC(=O)COc2ccc([N+](=O)[O-])cc2)c2ccccc2n1,1,11%,9%[15.4 µM],-1%,2,2%
SMILES,TSHR antagonist,gsp antagonist,gsp agonist,uPA surface inh,CCT modulator,MmCpn inh
CCCCOc1ccc(N(CC(=O)NCCOC)C(=O)CCC(=O)Nc2ccccn2)cc1,9,32µM*,-10%,-4%,-3,2%
COC(=O)c1ccc(-n2c(CCC(=O)O)ccc2-c2ccc(C)cc2)cc1,-2,32µM*,-23%,-4%,2,0%
CCC(C)[C@H](NC(=O)NC1CC1)C(=O)O (some centres undefined),58,12%,-20%,1%,-3,0%
CC(C)(C)NC(=O)COC(=O)c1ccc(S(=O)(=O)N2CCCCCC2)cc1,-7,-17%,-15%,-3%,-1,1%
N#Cc1c(N2CCSCC2)nsc1-c1ccccc1Cl,-1,-8%,16µM*,-6%,1,?
CC(C)CNC(=O)C1CCN(c2ccc(S(=O)(=O)N3CCOCC3)cc2)CC1,-77*,-2%,2%,4%,-2,0%
COc1cccc(N2CCN(C(=O)CCc3nnc4ccc(N5CCCC5)nn34)CC2)c1,14,-26%,2%,-7%,-42*,-9%
CNC(=O)c1cc(Nc2nnc(-c3ccc(O)cc3)c3ccccc23)ccc1OC,-21,-22%,-16%,-6%,-2,2%
CC(C)CCn1c(=O)c2ccccc2n2c(CCC(=O)NC3CCN(Cc4ccccc4)CC3)nnc12,-12,-3%,-58%,2%,2,0%
CCCCNC(=S)Nc1ccc2cn[nH]c2c1,-7,13%,24%[15.4 µM],1%,-2,0%
COc1ccc(Cc2nnc(NC(=O)CSc3ccccc3)s2)cc1,-3,3%,-23%,0%,-1,0%
Cc1cccc(-n2ncc3c(NC4CCCCC4)ncnc32)c1,-28,-20%,-10%,11µM*,0,?
COc1ccc(-c2cc(C(=O)N(C)Cc3cccc(OC)c3OC)c3ccccc3n2)cc1OC,26,10%,-5%[15.4 µM],-11%,-1,-1%
Cc1ccc(S(=O)(=O)c2c(C(=O)c3ccccc3)cnc3cc4c(cc23)OCCO4)cc1,-83*,9%,-15%,-7%,-5,?
C=CS(=O)(=O)c1ccc(Oc2ccc(S(=O)(=O)C=C)cc2)cc1,-89*,-3%,5%,70%,-45*,-5%
N#Cc1c(N)nc(SCC(=O)C23CC4CC(CC(C4)C2)C3)c(C#N)c1-c1ccc(Cl)cc1,4,29%,?,4%,-40*,-7%
COc1ccccc1N1CCN(C(=O)CCC(=O)N2CCN(c3ccc(F)cc3)CC2)CC1,-124*,-14%,-39%,3%,-1,0%

# Bioassay records (PubChem)
